Records with an inconclusive call do not appear. Calls of active or inactive are those of the source. Calls come from the whole dose curve; as a rule, active = well fitted curve in the direction sought with a large enough effect; inconclusive = small, poorly fitted or top-dose-only effect, or another doubt; inactive = no such curve, though single readings can be large; an effect the other way counts as inactive or inconclusive.
Key:
[1] = Quantitative High-Throughput drug screen in 47 multiple myeloma cell lines against the NCATS MIPE library collection: NCIH929_DSMZ cell viability assay (AID 1918978); note: nearly all actives have a fitted effect of over 35% in size
In short: (§1)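 Inhibition of viability over 48 h was scored by ATP content (CellTiter-Glo) in 500-cell wells. Zero and full viability were defined by media-only and DMSO-only wells.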

[2] = Quantitative High-Throughput drug screen in 47 multiple myeloma cell lines against the NCATS MIPE library collection: MM1R_ATCC cell viability assay (AID 1918981); note: nearly all actives have a fitted effect of over 35% in size
In short: as §1

[3] = Quantitative High-Throughput drug screen in 47 multiple myeloma cell lines against the NCATS MIPE library collection: LP1_DSMZ cell viability assay (AID 1918982); note: nearly all actives have a fitted effect of over 35% in size
In short: as §1

[4] = Quantitative High-Throughput drug screen in 47 multiple myeloma cell lines against the NCATS MIPE library collection: KMS28PE_JCRB cell viability assay (AID 1918983); note: nearly all actives have a fitted effect of over 35% in size
In short: as §1

[5] = Quantitative High-Throughput drug screen in 47 multiple myeloma cell lines against the NCATS MIPE library collection: OCIMY7_PLB cell viability assay (AID 1918987); conditions: OCI-MY7 myeloma viability, CellTiter-Glo ATP, 48 h; viability (% of DMSO): at 45.8 µM (top of the series); note: nearly all actives have a fitted effect of over 65% in size
In short: as §1

[6] = Quantitative High-Throughput drug screen in 47 multiple myeloma cell lines against the NCATS MIPE library collection: OCIMY5_PLB cell viability assay (AID 1918988); note: nearly all actives have a fitted effect of over 65% in size
In short: as §1

[7] = Quantitative High-Throughput drug screen in 47 multiple myeloma cell lines against the NCATS MIPE library collection: XG6_PLB cell viability assay (AID 1919865); note: nearly all actives have a fitted effect of over 40% in size
In short: as §1

[8] = Quantitative High-Throughput drug screen in 47 multiple myeloma cell lines against the NCATS MIPE library collection: XG1_PLB cell viability assay (AID 1919866); note: nearly all actives have a fitted effect of over 35% in size
In short: as §1

[9] = Quantitative High-Throughput drug screen in 47 multiple myeloma cell lines against the NCATS MIPE library collection: VP6_DJ cell viability assay (AID 1919867); note: nearly all actives have a fitted effect of over 40% in size;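 for viability (% of DMSO): 100% = DMSO-only wells and 0% = wells with media alone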
In short: as §1

[10] = Quantitative High-Throughput drug screen in 47 multiple myeloma cell lines against the NCATS MIPE library collection: PE2_PLB cell viability assay (AID 1919869); note: nearly all actives have a fitted effect of over 35% in size
In short: as §1

[11] = Quantitative High-Throughput drug screen in 47 multiple myeloma cell lines against the NCATS MIPE library collection: PCM6_Riken cell viability assay (AID 1919870); note: nearly all actives have a fitted effect of over 30% in size
In short: as §1

[12] = Quantitative High-Throughput drug screen in 47 multiple myeloma cell lines against the NCATS MIPE library collection: L363_DSMZ cell viability assay (AID 1918984); note: nearly all actives have a fitted effect of over 40% in size
In short: as §1

[13] = Quantitative High-Throughput drug screen in 47 multiple myeloma cell lines against the NCATS MIPE library collection: KMS34_JCRB cell viability assay (AID 1918985); note: nearly all actives have a fitted effect of over 40% in size
In short: as §1

[14] = Quantitative High-Throughput drug screen in 47 multiple myeloma cell lines against the NCATS MIPE library collection: OPM1_PLB cell viability assay (AID 1918989); note: nearly all actives have a fitted effect of over 40% in size
In short: as §1

[15] = Quantitative High-Throughput drug screen in 47 multiple myeloma cell lines against the NCATS MIPE library collection: SKMM1_PLB cell viability assay (AID 1919863); conditions: SKMM1 myeloma viability, CellTiter-Glo ATP, 48 h; viability: active compounds read low; note: nearly all actives have a fitted effect of over 35% in size
In short: as §1

[16] = Quantitative High-Throughput drug screen in 47 multiple myeloma cell lines against the NCATS MIPE library collection: U266_ATCC cell viability assay (AID 1919864); note: nearly all actives have a fitted effect of over 35% in size;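 for viability (% of DMSO control): 0% = media-only wells without cells and 100% = DMSO-only wells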
In short: as §1

[17] = Quantitative High-Throughput drug screen in 47 multiple myeloma cell lines against the NCATS MIPE library collection: UTMC2_PLB cell viability assay (AID 1919868); conditions: CellTiter-Glo ATP luminescence, 48 h; viability (% of DMSO control): at 45.8 µM (top of the series); note: nearly all actives have a fitted effect of over 55% in size;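 for viability (% of DMSO control): 100% = DMSO-only wells and 0% = media-only wells without cells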
In short: as §1

[18] = Quantitative High-Throughput drug screen in 47 multiple myeloma cell lines against the NCATS MIPE library collection: RPMI8226_ATCC cell viability assay (AID 1919871); note: nearly all actives have a fitted effect of over 30% in size
In short: as §1

[19] = Quantitative High-Throughput drug screen in 47 multiple myeloma cell lines against the NCATS MIPE library collection: MM1S_ATCC cell viability assay (AID 1918980); note: nearly all actives have a fitted effect of over 45% in size
In short: as §1
Potency is the fitted concentration of half-maximal effect.

NC(=O)c1cnc(-c2ccc(C3(N)CCC3)cc2)c(-c2ccccc2)c1
inactive: Potency [8]
active: Potency [1] 1.48 µM | Potency [2] 7.43 µM | Potency [3] 2.64 µM | Potency [4] 0.332 µM | Potency [5] 1.87 µM | Potency [6] 0.187 µM | Potency [7] 16.6 µM | Potency [9] 13.2 µM | Potency [10] 5.9 µM | Potency [11] 1.32 µM

CCn1cc(C(=O)O)c(=O)c2ccc(C)nc21
inactive: Potency [1] | Potency [2] | Potency [3] | Potency [4] | Potency [12] | Potency [13] | Potency [14] | viability [15] 130% | Potency [7] | Potency [8] | Potency [10] | Potency [11]

O=c1cc(N2CCOCC2)oc2c(-c3cccc4c3sc3ccccc34)cccc12
active: Potency [1] 3.72 µM | Potency [2] 16.6 µM | Potency [4] 14.8 µM | Potency [12] 8.33 µM | Potency [5] 1.18 µM | Potency [6] 20.9 µM | Potency [14] 4.18 µM | Potency [15] 11.8 µM | Potency [7] 5.9 µM | Potency [8] 6.62 µM | Potency [9] 3.72 µM | Potency [17] 5.9 µM | Potency [10] 9.35 µM | Potency [11] 8.33 µM
inactive: Potency [16]

COC(=O)N[C@H](C(=O)N1CCC[C@@H]1c1ncc(-c2ccc(-c3ccc(-c4cnc([C@@H]5CCCN5C(=O)[C@@H](NC(=O)OC)C(C)C)[nH]4)cc3)cc2)[nH]1)C(C)C
active: Potency [1] 26.4 µM | Potency [2] 26.4 µM | Potency [3] 18.7 µM | Potency [12] 29.6 µM | Potency [5] 18.7 µM | Potency [7] 26.4 µM | Potency [11] 26.4 µM | Potency [18] 20.9 µM
inactive: Potency [17]

O=C(O)c1c(Cl)c(Cl)c(Cl)c(Cl)c1-c1c2cc(I)c(=O)c(I)c-2oc2c(I)c(O)c(I)cc12
inactive: Potency [17]
active: Potency [1] 6.62 µM | Potency [19] 6.62 µM | Potency [2] 13.2 µM | Potency [4] 14.8 µM | Potency [6] 13.2 µM | Potency [14] 9.35 µM | Potency [8] 5.9 µM | Potency [10] 6.62 µM | Potency [11] 6.62 µM

O=C1c2c(O)cc(O)cc2O[C@H](c2cc(O)c(O)c(O)c2)[C@H]1O
inactive: Potency [1] | Potency [14] | Potency [9] | Potency [17] | Potency [10] | Potency [11]
active: Potency [19] 20.9 µM | Potency [2] 23.5 µM | Potency [4] 20.9 µM | Potency [13] 11.8 µM | Potency [6] 13.2 µM | Potency [15] 20.9 µM | Potency [16] 11.8 µM

CC(C)C[C@H](CC(=O)O)C(=O)N[C@@H](Cc1c[nH]c2ccccc12)C(=O)N[C@@H](C)c1ccccc1
active: Potency [19] 1.66 µM
inactive: Potency [1] | Potency [12] | Potency [14] | Potency [7] | Potency [8] | Potency [17] | Potency [10] | Potency [11]

CO[C@H]1C[C@@H]2CC[C@@H](C)[C@@](O)(O2)C(=O)C(=O)N2CCCC[C@@H]2C(=O)O[C@H]([C@H](C)C[C@@H]2CC[C@H](OC(=O)C(C)(CO)CO)[C@H](OC)C2)CC(=O)[C@H](C)C=C(C)[C@@H](O)[C@@H](OC)C(=O)[C@H](C)C[C@H](C)C=CC=CC=C1C
active: Potency [1] 18.7 µM | Potency [5] 14.8 µM
inactive: Potency [19]

COc1cccc(-c2cc(=O)c3ccccc3o2)c1N
active: Potency [1] 0.332 µM | Potency [2] 5.9 µM | Potency [5] 2.96 µM | Potency [16] 8.33 µM | Potency [8] 1.66 µM | Potency [9] 1.32 µM | Potency [10] 4.18 µM
inactive: Potency [18]

c1ccc2c(Cc3c[nH]c4ccccc34)c[nH]c2c1
active: Potency [1] 1.05 µM | Potency [19] 1.32 µM | Potency [2] 2.35 µM | Potency [4] 26.4 µM | Potency [5] 1.05 µM | Potency [6] 0.743 µM | Potency [14] 7.43 µM | Potency [15] 18.7 µM | Potency [16] 2.96 µM | Potency [7] 0.662 µM | Potency [8] 1.18 µM | Potency [9] 4.18 µM | Potency [10] 2.96 µM | Potency [11] 4.69 µM
inactive: Potency [17]

CON=C(C(=O)N[C@@H]1C(=O)N2C(C(=O)OCOC(=O)C(C)(C)C)=C(C=Cc3scnc3C)CS[C@H]12)c1csc(N)n1
inactive: Potency [3] | Potency [6] | Potency [14] | Potency [18]
active: Potency [1] 20.9 µM | Potency [2] 18.7 µM | Potency [7] 26.4 µM | Potency [8] 18.7 µM | Potency [10] 18.7 µM | Potency [11] 20.9 µM

C=C1C(=O)OC2C=C(C)CCC=C(C)CCC12 (centres undefined)
active: Potency [1] 20.9 µM | Potency [19] 23.5 µM | Potency [2] 23.5 µM | Potency [4] 23.5 µM | Potency [12] 29.6 µM | Potency [13] 14.8 µM | Potency [5] 4.69 µM | Potency [14] 18.7 µM | Potency [15] 29.6 µM | Potency [16] 20.9 µM | Potency [8] 16.6 µM | Potency [10] 16.6 µM | Potency [11] 18.7 µM
inactive: Potency [17]

CC(=O)OC1C(C)OC(Oc2c(-c3ccc(O)cc3)oc3cc(O)cc(O)c3c2=O)C(O)C1OC(C)=O (centres undefined)
inactive: Potency [1] | Potency [3] | Potency [4] | Potency [13] | Potency [8] | Potency [9]
active: Potency [19] 20.9 µM | Potency [14] 10.5 µM | Potency [16] 18.7 µM | Potency [18] 10.5 µM

Source: PubChem BioAssay (NCATS)
